{
  "source": "PubChem BioAssay (NCI)",
  "note": "This is part of a sample that, as a whole, favours compounds with a hit. Of some 83,000 tested, about 20% had one in any assay.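 Step 1: grow cells in 96-well plates. Step 2: add test compound at a single concentration. Step 3: incubate 48 h. Step 4: record percent growth.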 Values without a mark were called inactive. Calls of active or inactive are those of the source. Rule for the calls: active = growth percent below 10; inactive = the rest.",
  "data": [
    {"test_system": "HL-60(TB) leukemia", "experiment": "NCI-60 one-dose screen, 48 h (100 = growth as untreated, 0 = no growth, -100 = all killed)", "conditions": "10 µM unless noted", "values": [
      {"smiles": "O=C(Nc1ccc(Cl)cc1)N1NC(c2ccc(Cl)cc2)C=C1c1ccccc1", "note": "(stereo not given)", "growth": "80.3%"},
      {"smiles": "COc1cccc(/C=C2\\Oc3cc(OCCN4CCCC4)ccc3C2=O)c1", "growth": "99.6%"},
      {"smiles": "N=C(N)c1ccc(-c2ccc(-c3cc(Cl)cc(Cl)c3)s2)nc1", "growth": "-7.02% (active)"},
      {"smiles": "c1ccc2c(Nc3cccc4ccccc34)cccc2c1", "growth": "18.9%"},
      {"smiles": "OCC1OC(OC2C(O)C(CO)OC2(CO)OC2OC(CO)C(O)C(O)C2O)C(O)C(O)C1O", "note": "(stereo not given)", "growth": "129%"},
      {"smiles": "CC(=O)OC[C@]12CC[C@@H]([C@@H](C)c3nnc(-c4ccncc4)o3)[C@@H]1[C@H]1CC[C@@H]3[C@@]4(C)CC[C@H](OC(C)=O)C(C)(C)[C@@H]4CC[C@@]3(C)[C@]1(C)CC2", "growth": "61.1%"},
      {"smiles": "O=C1/C(=C/c2cccc([N+](=O)[O-])c2)COc2ccc(O)c(O)c21", "growth": "-19.5% (active)"},
      {"smiles": "Oc1ccccc1/C=N/NC(=S)NC1CC2C=CC1C2", "note": "(stereo not given)", "growth": "58.3%"},
      {"smiles": "O=C(NC1CC1)c1cc2n(n1)CC(c1ccccc1)N2", "note": "(stereo not given)", "growth": "107%"},
      {"smiles": "CC(=O)OC[C@H](O)[C@@]1(O)CC[C@H]2[C@@H]3CCC4=CC(=O)CC[C@]4(C)[C@H]3[C@@H](O)C[C@@]21C", "growth": "101%"},
      {"smiles": "COc1cc(/C=C2\\CN(C)C/C(=C\\c3cc(CN4CCCCC4)c(O)c(OC)c3)C2=O)cc(CN2CCCCC2)c1O", "growth": "11%"},
      {"smiles": "c1ccc2cc3c(Nc4ccc(N5CCOCC5)cc4)ccnc3cc2c1", "growth": "99.1%"},
      {"smiles": "CCc1cnc2ccccc2c1/C=C/c1ccc(N(C)C)cc1", "growth": "12.9%"},
      {"smiles": "COc1cc2c(=O)n(CCN)c3c4cc5c(cc4ccc3c2cc1OC)OCO5", "growth": "-64.9% (active)"},
      {"smiles": "C[C@@H](C[C@H](CCO)c1ccccc1)c1ccc2ccccc2c1", "growth": "-38.5% (active)"},
      {"smiles": "OCc1ccccn1", "growth": "102%"},
      {"smiles": "O=C(O)c1cccc([N+](=O)[O-])c1/C=C/c1ccccc1", "growth": "97.4%"},
      {"smiles": "CC(C)(O)CCl", "growth": "120%"},
      {"smiles": "CCOC(=O)C1=C(c2ccccc2)NC(=O)NC1CN1C(=O)c2ccccc2C1=O", "note": "(stereo not given)", "growth": "57.4%"},
      {"smiles": "COc1ccc2cc(C(C)C(=O)Nc3ccc(-c4n[nH]c(=S)n4C4CCCCC4)cc3)ccc2c1", "note": "(stereo not given)", "growth": "73.6%"},
      {"smiles": "Cc1ccc(Cc2cnc(NC(=O)CN3C(=O)/C(=C\\c4ccccc4)SC3=S)s2)cc1", "growth": "99.6%"},
      {"smiles": "Nc1ncnc2c1C(c1ccc([N+](=O)[O-])cc1)c1sc3c(F)cccc3c1O2", "note": "(stereo not given)", "growth": "97.2%"},
      {"smiles": "O=C(O)c1cccc2c1Cc1cc([N+](=O)[O-])ccc1-2", "growth": "120%"},
      {"smiles": "CC(C)(C)c1cc(C(=O)Nc2ccccc2C(=O)NCCN)cc(C(C)(C)C)c1", "growth": "-51.8% (active)"},
      {"smiles": "COc1ccc(-c2c(-c3ccccc3)noc2N)cc1OC", "growth": "95.2%"}
    ]}
  ]
}
